According to paper PMC4336329 (PLoS ONE, 2015):
Screen size: about 310,000 compounds; about 2,200 (0.71%) showed an effect of 50% or more. The effect is printed as a negative number. Shown is part of a subset that was picked to be rich in strong results.

biological target: human ether-à-go-go-related gene (hERG) potassium channel (human, UniProt Q12809); test: primary screen, population patch clamp on CHO cells stably expressing hERG; higher = less effect of the substance
Sequence (Q12809 whole entry, looked up): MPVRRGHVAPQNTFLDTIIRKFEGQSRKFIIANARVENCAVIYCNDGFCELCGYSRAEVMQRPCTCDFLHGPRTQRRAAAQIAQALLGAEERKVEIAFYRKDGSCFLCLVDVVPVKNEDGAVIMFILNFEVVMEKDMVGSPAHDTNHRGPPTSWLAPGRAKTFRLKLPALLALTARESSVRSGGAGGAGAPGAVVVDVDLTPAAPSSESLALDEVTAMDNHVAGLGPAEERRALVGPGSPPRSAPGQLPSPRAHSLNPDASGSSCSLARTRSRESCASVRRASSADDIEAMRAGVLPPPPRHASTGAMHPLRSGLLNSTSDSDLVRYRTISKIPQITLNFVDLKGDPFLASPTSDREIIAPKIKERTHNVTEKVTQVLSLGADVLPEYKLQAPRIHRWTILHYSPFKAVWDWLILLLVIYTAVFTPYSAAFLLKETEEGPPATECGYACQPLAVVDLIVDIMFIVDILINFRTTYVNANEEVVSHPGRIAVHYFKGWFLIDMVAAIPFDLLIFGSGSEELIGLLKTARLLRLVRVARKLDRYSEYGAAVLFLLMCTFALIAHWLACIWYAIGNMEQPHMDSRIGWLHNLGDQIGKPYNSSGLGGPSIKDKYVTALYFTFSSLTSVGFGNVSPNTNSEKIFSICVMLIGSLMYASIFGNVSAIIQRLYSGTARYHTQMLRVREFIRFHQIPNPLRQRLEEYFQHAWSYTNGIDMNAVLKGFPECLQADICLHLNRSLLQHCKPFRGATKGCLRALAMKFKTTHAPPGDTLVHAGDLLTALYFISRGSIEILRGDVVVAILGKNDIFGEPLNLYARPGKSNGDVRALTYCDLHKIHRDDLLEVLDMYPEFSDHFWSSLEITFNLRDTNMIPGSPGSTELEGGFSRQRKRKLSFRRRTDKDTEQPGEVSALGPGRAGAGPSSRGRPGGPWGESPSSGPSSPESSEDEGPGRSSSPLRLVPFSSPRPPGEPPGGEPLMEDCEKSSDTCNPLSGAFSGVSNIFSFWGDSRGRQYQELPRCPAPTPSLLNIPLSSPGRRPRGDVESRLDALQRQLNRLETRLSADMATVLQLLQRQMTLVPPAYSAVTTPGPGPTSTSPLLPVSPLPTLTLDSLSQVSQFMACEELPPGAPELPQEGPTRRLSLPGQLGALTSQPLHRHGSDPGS

SMILES | hERG current change (%, negative = inhibition) at 1uM
Cc1ccc(C(=O)N/C(=C\c2ccc(F)cc2)C(=O)NCc2ccncc2)cc1 | -81.2%
Cl.NS(=O)(=O)c1ccc(CCNCc2cc(Br)ccc2OCc2ccccc2)cc1 | -44.9%
CCC(C)N(C(=O)COC(=O)c1ccccc1SCC(=O)N1CCCC1)C1CCS(=O)(=O)C1 (centres unmarked) | 11.9%
Cc1cc(=O)c(C(=O)O)nn1-c1ccccc1 | 8.46%
COc1ccc2c(c1OC)CN(C)CCc1cc3c(cc1C(=O)C2)OCO3 | -84%
Cc1cc2c(cc1C)[n+](C)cn2CC(O)COCC1CC=CCC1.[I-] (centres unmarked) | 11%
COc1ccc(C(=O)Nc2ccc(C(=O)N3CCOCC3)cc2)cc1OC | 11.3%
Cc1ccc2[nH]c3c(=O)n(CCC4=CCCCC4)cnc3c2c1 | 11%
COc1cc(OC)cc(C(=O)N[C@H](C(=O)OCC(=O)NC(=O)c2cccn2C)C(C)C)c1 | 6.95%
COc1ccc(-c2nc(CN3CCCC(C(=O)NC4CCCC4)C3)c(C)o2)cc1 (centres unmarked) | -53.5%
COc1ccc(Nc2c3c(nc4ccccc24)CCC3)cc1.Cl | -14.5%
COc1ccc(S(=O)(=O)N2CCOCC2)cc1NC(=O)c1ccc(-n2nc(C)cc2C)cc1 | 6.25%
CCc1ccc(NC(=O)Nc2cc(C(=O)NCC3CCCO3)ccc2N2CC3CC(C2)c2cccc(=O)n2C3)cc1 (centres unmarked) | 11.3%
CCOC(=O)C1(Cc2ccc(Cl)cc2)CCN(C(C)Cc2ccc(O)c(OC)c2)CC1 (centres unmarked) | -7.39%
CCc1ccc(CN2CCC(n3nccc3NC(=O)C3CCCC3)CC2)cc1 | -68.2%
O=C(O)c1ccc(S(=O)(=O)NC2CCCCCC2)cc1 | 13.5%
O=C(Nc1ccc(Oc2ccc(Cl)cc2)cc1)c1ncn[nH]1 | 2.59%
O=C(O)/C=C\C(=O)O.c1ccc(Sc2ccccc2CN2CCCC2)cc1 | -11.3%
CC(=O)NCCC(=O)Nc1nc2ccc(Oc3ccccc3)cc2s1 | 2.19%
COc1ccccc1NC(=O)c1nc[nH]c1C(=O)Nc1ccccc1OC | 22.2%
Cc1cc(C)nc(NC(=S)Nc2cccc(F)c2)c1 | 6.3%

SMILES | hERG current change (%, negative = inhibition) at 1uM
CCOC(=O)c1c(CSc2ccccc2)n(C)c2cc(Br)c(O)c(CN(C)C)c12 | -3.17%
OCCC1CN(Cc2cccn2-c2ccccn2)CCN1Cc1ccccc1 (centres unmarked) | -61.4%
CCC(CC)C(=O)NCCc1ccc(F)cc1 | 10.2%
Cc1csc(NC(=O)CSc2nnc(-c3ccccn3)n2-c2ccc(C)c(C)c2)n1 | -57.4%
COc1ccc(OC)c(NC(=O)C2CCCN(S(=O)(=O)c3ccc(-n4cnnn4)cc3)C2)c1 (centres unmarked) | 5.12%
COc1ccccc1N(CC(=O)NC1CCCC1)C(=O)CCC(=O)Nc1cc(C)on1 | 8.06%
Cc1noc(C)c1CSCC(=O)N1CCN(c2ccc(F)cc2)CC1 | -17.9%
COc1ccccc1C(=O)N/C(=C\c1cn(C)c2ccccc12)C(=O)NCCCn1ccnc1 | 12.2%
CC(C)N(C)NC(=S)Nc1ccccc1 | 8.22%
Cc1nnsc1C(=O)Nc1ccc(S(=O)(=O)N2CCCC(C)C2)cc1 (centres unmarked) | 15.2%
Cc1onc(-c2c(Cl)cccc2Cl)c1C(=O)Nc1ccc(Cl)cn1 | 11.3%
O=C(CN1CCC(Cc2ccccc2)CC1)N1CCc2ccccc2C1 | -62.2%
O=C(Nc1ccccn1)c1cc2ccccc2o1 | 9.79%
COc1ccc(CN2CCN(c3cccc(C)c3C)CC2)cc1OC | -61.1%
COc1ccc(CN(C)CC2CCCN(CCc3ccc(F)cc3)C2)cc1OC (centres unmarked) | -8.47%
CN(CC(=O)Nc1c(Cl)cccc1Cl)C(=O)CNC(=O)c1ccco1 | 8.71%
CC(=O)Oc1ccc(/C=C(\NC(=O)c2ccco2)C(=O)NCc2ccco2)cc1 | -11%
COc1ccc(NC(=S)N(CCCN2CCCC(C)C2)Cc2cccs2)cc1 (centres unmarked) | -62.4%
CN(C)c1ccc(CN(C(=O)/C=C/c2ccco2)C2CCS(=O)(=O)C2)cc1 (centres unmarked) | 11.7%
N=c1c2c(-c3ccccc3)c(-c3ccccc3)n(Cc3ccco3)c2ncn1CCO | -52.2%
CCCCCCCCCCOC(=O)Cn1c(COc2ccccc2C)[n+](C)c2ccccc21.[Cl-] | -18%

SMILES | hERG current change (%, negative = inhibition) at 1uM
COc1ccc(C2(c3cccc(O)c3OC)CCN(C(C)=O)CC2)cc1O | 17.8%
CN(C)S(=O)(=O)c1cccc(C(=O)N(Cc2ccc(F)cc2)Cc2ccco2)c1 | -14.6%
Cc1cccc(C(=O)NCCCNC(=O)c2ccc(C)nc2)c1 | 10.6%
Cc1ccc(C(=O)NCC(=O)N2CCCCCCC2)cc1 | 20.7%
COc1cc(/C=C/C2=CC(C)(C)NC(=S)N2)cc(OC)c1OC | 8.95%
Cc1ccc2c(c1)nnn2C1CCN(CC(=O)c2ccc(Cl)cc2)CC1 | -6.32%
O=C(CN1CCN(C(=O)c2cccc(F)c2)CC1)Nc1ccccc1F | -36.4%
CC(=O)c1ccc(N2CCN(c3ccccc3O)CC2)c([N+](=O)[O-])c1 | 12.9%
COc1ccccc1C(=O)N/C(=C/c1ccc(Br)cc1)C(=O)NCCCn1ccnc1 | -84.8%
CCn1c(SCC(N)=O)nnc1-c1ccc(OC)c(OC)c1 | 19.4%
CN1C(C(=O)NCc2ccc(OC(F)(F)F)cc2)CC2Cn3c(nc4ccccc43)C21 (centres unmarked) | -74.9%
COc1ccc(C2SCC(=O)N2CCc2ccc(OC)c(OC)c2)cc1 (centres unmarked) | -1.68%
CN1CCC(N(C)CC(O)c2ccccc2)CC1.O=C(O)C(=O)O (centres unmarked) | 1.81%
COc1ccc(C[C@H]2CN3C(=NC[C@@H]3C(C)C)N2CCNC(=O)CCC2CCCCC2)cc1 | -86%
C#CCSc1nc(N)c2c(n1)OC(N)=C(C#N)C2c1cccnc1 (centres unmarked) | 4.59%
[O-][Cl+3]([O-])([O-])[O-].c1ccc(-c2[nH]c(-c3ccccc3)[n+](CC3CO3)c2-c2ccccc2)cc1 (centres unmarked) | -2.8%
CCOC(=O)C1(CCOc2ccccc2)CCN(Cc2ccc3c(c2)OCCO3)CC1 | -25.8%
Cc1cc2oc(=O)cc(CN3CCN(Cc4ccc5c(c4)OCO5)CC3)c2cc1C | 0.724%
O=C(NC1(C(F)(F)F)NC(=O)N(Cc2cccnc2)C1=O)c1ccncc1 (centres unmarked) | 18.1%
CCOc1ccc(Br)cc1S(=O)(=O)NC1CC(C)(C)NC(C)(C)C1 | 17%
O=C(c1ccc2nc3ccccc3c(=O)n2c1)N1CCN(Cc2ccc3c(c2)OCO3)CC1 | -12.2%

SMILES | hERG current change (%, negative = inhibition) at 1uM
CC1(C)Cc2c(cnn2-c2ccc(F)cc2)C(NC(=O)C2=NNC(=O)CC2)C1 (centres unmarked) | -52.1%
Cc1ccc(NC(=O)CN(C)C(=O)CSc2nc(C)cs2)cc1 | 3.7%
O=C(NCc1ccco1)C1CCN(S(=O)(=O)c2ccc(-n3cnnn3)cc2)CC1 | -62.1%
Cc1ccc(Cn2c(SCC(=O)N(C)C3CCS(=O)(=O)C3)nc3ccccc3c2=O)cc1 (centres unmarked) | -41.9%
O=C(OCc1nnc(-c2ccccc2)o1)c1cn(-c2ccccc2)nc1-c1ccccc1 | -1.95%
COc1ccc(NC(=O)N2CC(C)OC(C)C2)cc1OC (centres unmarked) | 9.39%
Fc1ccc(Cn2nnnc2C(c2cccs2)N2CCCCCC2)cc1 (centres unmarked) | 0.84%
CCOc1ccccc1-n1c(SCC(=O)Nc2nccs2)nnc1-c1ccoc1C | 11.5%
Cc1ccc(S(=O)(=O)Nc2cccc(/C=C/C(=O)O)c2)cc1 | 17%
CC(C)Cc1ccc(CN2CCC(n3nccc3NC(=O)C3CCCC3)CC2)cc1 | -16.9%
Cc1ccc(C(=O)NCCN2C3=NC[C@@H](Cc4ccccc4)N3C[C@H]2Cc2ccc(O)cc2)cc1Br | -4.33%
Cc1ccc(/C=C/C(=O)N2CCCN(C(=O)/C=C/c3ccc(C)cc3)CC2)cc1 | -53.5%
Cc1ccc2nc3c(c(N)c2c1)CCN3c1ccccc1.O=C(O)C(=O)O | -2.46%
CCC(Sc1nc(N)c(NC(=O)c2ccc(OC)c(OC)c2)c(=O)[nH]1)C(=O)OC (centres unmarked) | -5.41%
CN1CCN(C(=O)/C(=C\c2cccs2)NC(=O)c2ccccc2)CC1 | -78.3%
COc1ccc(OCC(O)CN(C2CCCCC2)C2CCCCC2)cc1.Cl (centres unmarked) | -37.9%
CCc1cc2c(SCC(=O)N(C)C3CCS(=O)(=O)C3)ncnc2s1 (centres unmarked) | -7.21%
Cc1sc2nc(CN3CCCCC3)nc(Nc3ccc4c(c3)OCCO4)c2c1C | -89.2%
O=C1NC2(CCCCC2)C(=O)N1Cc1cc(=O)n2ccsc2n1 | 6.06%
CCOC(=O)c1c(NC(=O)Cc2ccccc2)sc2c1CCN(CC)C2.Cl | -18.3%
